In ChEMBL document CHEMBL3988442, “University of Dundee, Small-Polar-MMV Screening Library” (2021):
For some of these results: Entries with a potency or affinity are not part of this list.

Key:
Parameters in all cases: scale not given: direction of the effect not stated beside the values
[1] = biological target: Protein translocase subunit SecA (Escherichia coli (strain K12)) (UniProt P10408); experiment: Assay to Identify E. coli SecA ATPase Inhibitors; type: functional; settings: 30 µM
[2] = biological target: T1, Ubiquitin-activating enzyme e1, putative (Leishmania donovani (strain BPK282A1)) (UniProt E9BSI1); experiment: Leishmania donovani Ubiquitin Activating Enzyme (LdE1); type: functional; settings: 30 µM
T1 sequence (whole entry): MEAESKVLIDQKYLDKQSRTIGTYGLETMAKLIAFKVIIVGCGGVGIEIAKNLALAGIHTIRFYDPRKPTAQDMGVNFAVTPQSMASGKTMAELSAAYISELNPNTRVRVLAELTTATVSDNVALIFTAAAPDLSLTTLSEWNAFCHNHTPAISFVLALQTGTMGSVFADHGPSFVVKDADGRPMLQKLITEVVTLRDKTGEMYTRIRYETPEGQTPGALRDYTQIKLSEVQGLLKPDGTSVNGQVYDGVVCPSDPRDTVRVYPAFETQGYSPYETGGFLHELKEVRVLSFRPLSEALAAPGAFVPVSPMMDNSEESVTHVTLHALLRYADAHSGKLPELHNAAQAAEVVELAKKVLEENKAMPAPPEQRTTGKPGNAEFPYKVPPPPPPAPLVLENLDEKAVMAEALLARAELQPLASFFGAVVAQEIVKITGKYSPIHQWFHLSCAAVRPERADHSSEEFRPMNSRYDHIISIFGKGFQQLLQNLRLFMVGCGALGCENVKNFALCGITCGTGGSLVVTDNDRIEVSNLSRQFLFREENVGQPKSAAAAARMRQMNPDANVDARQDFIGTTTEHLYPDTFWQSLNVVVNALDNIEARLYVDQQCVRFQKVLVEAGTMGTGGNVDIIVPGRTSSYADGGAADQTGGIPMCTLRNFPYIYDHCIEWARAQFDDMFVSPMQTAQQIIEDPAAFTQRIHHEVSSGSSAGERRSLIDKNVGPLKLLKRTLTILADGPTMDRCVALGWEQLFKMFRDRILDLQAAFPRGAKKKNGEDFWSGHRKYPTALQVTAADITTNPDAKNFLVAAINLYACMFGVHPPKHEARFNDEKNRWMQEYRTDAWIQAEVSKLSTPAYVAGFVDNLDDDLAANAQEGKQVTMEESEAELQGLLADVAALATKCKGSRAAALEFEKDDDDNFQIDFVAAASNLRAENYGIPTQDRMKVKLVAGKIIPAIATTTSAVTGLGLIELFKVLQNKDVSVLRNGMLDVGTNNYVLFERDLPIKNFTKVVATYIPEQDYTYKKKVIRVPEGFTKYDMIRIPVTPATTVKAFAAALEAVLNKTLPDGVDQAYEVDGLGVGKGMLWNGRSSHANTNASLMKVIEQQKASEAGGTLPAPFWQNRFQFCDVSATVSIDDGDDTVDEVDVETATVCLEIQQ

[3] = biological target: AMP-activated protein kinase, AMPK (Homo sapiens) (UniProt P54646+O43741+P54619+Q9UGJ0+Q9Y478+Q13131+Q9UGI9); experiment: AMP-dependent Kinase enzyme assay. An in vitro enzyme assay that detects ADP turnover that is directly proportional to AMPK activity. This uses naive AMPK that is activated during the assay with MK-8722; type: functional; settings: 30 µM
[4] = biological target: Sialic acid-binding Ig-like lectin 9 (Homo sapiens) (UniProt Q9Y336); experiment: Hs-Siglec9 ALPHAscreen SOP 20170721; settings: 10 µM
Trypanosoma cruzi = experiment: Trypanosoma cruzi phosphomannomutase and mannose-1-phosphate guanylyltransferase assay; type: functional; settings: 10 µM
[5] = biological target: T2, Arginase-2, mitochondrial (Homo sapiens) (UniProt P78540); experiment: in vitro enzyme assay to detect the production of urea directly proportional to the activity of Arginase II; type: functional; settings: 33.3 µM; also: in the data most compounds retested in dose-response had high values
T2 sequence (whole entry): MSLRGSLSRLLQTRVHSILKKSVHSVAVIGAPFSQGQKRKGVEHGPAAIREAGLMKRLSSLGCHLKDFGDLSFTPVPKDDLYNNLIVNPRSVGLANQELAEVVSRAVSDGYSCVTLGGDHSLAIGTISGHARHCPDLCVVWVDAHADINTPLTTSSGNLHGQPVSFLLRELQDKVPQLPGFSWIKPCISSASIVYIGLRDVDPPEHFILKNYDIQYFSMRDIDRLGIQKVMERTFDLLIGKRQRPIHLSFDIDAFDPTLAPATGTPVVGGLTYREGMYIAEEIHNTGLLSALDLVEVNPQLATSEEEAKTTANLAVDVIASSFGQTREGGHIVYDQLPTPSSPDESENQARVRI

[6] = biological target: T3, Proteasome subunit beta (Trypanosoma cruzi) (UniProt O96673); experiment: Trypanosoma cruzi proteasome chymotrypsin-like activity (TcProtChymo) assay.; also: in the data most compounds retested in dose-response had high values; type: functional; settings: 9.37 µM
T3 sequence (whole entry): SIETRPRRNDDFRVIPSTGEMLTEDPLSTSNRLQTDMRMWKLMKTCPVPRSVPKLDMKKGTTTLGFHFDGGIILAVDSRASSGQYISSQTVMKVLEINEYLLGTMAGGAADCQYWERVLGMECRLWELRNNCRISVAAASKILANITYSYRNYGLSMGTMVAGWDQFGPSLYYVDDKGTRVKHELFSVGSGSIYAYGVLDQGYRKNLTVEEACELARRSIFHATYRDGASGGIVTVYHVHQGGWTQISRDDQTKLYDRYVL

Homo sapiens = species: Homo sapiens; experiment: To identify inhibition of the IFN signalling (Jak-Stat) pathway via expression of an eGFP reporter gene under the control of an IFN-stimulated response element (ISRE) containing MxA promoter.; type: functional; settings: 30 µM
[7] = biological target: T4, Tyrosyl-tRNA synthetase, putative (Trypanosoma cruzi (strain CL Brener)) (UniProt Q4DSP6); experiment: Trypanosoma cruzi tyrosyl tRNA synthetase (TcYRS) _High Tyrosine SOP; type: functional; settings: 30 µM; also: in the data most compounds retested in dose-response had high values
T4 sequence (whole entry): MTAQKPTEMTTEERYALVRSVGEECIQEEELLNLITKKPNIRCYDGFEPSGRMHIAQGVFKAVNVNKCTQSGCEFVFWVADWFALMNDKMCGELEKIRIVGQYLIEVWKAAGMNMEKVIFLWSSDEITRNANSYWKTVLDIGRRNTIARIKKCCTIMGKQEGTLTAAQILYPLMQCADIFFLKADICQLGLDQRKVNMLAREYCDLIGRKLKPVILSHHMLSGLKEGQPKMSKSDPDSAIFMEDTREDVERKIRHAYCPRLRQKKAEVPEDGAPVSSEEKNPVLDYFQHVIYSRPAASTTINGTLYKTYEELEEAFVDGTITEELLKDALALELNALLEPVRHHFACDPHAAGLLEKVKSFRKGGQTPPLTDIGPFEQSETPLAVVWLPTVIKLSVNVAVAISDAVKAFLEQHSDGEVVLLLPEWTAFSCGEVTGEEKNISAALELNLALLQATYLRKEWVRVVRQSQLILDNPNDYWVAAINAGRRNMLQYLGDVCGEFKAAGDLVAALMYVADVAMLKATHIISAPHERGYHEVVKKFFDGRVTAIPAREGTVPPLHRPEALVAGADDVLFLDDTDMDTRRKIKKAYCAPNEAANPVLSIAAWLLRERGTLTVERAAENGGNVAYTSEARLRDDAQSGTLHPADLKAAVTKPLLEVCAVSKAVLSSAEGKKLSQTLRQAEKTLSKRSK

[8] = biological target: T4, Tyrosyl-tRNA synthetase, putative (Trypanosoma cruzi (strain CL Brener)); experiment: Trypanosoma cruzi tyrosyl tRNA synthetase (TcYRS) SOP; type: functional; settings: 30 µM
[9] = biological target: Chromo domain-containing protein 1 (Saccharomyces cerevisiae (strain ATCC 204508 / S288c) (Baker's yeast)) (UniProt P32657); experiment: ScCHD-1 Enzyme Inhibition Assay; type: functional; settings: 30 µM; also: in the data most compounds retested in dose-response had high values
Chromo domain-containing protein 1 (Saccharomyces cerevisiae (strain ATCC 204508 / S288c) (Baker's yeast)), sequence (P32657 whole entry, the tested form may be a part): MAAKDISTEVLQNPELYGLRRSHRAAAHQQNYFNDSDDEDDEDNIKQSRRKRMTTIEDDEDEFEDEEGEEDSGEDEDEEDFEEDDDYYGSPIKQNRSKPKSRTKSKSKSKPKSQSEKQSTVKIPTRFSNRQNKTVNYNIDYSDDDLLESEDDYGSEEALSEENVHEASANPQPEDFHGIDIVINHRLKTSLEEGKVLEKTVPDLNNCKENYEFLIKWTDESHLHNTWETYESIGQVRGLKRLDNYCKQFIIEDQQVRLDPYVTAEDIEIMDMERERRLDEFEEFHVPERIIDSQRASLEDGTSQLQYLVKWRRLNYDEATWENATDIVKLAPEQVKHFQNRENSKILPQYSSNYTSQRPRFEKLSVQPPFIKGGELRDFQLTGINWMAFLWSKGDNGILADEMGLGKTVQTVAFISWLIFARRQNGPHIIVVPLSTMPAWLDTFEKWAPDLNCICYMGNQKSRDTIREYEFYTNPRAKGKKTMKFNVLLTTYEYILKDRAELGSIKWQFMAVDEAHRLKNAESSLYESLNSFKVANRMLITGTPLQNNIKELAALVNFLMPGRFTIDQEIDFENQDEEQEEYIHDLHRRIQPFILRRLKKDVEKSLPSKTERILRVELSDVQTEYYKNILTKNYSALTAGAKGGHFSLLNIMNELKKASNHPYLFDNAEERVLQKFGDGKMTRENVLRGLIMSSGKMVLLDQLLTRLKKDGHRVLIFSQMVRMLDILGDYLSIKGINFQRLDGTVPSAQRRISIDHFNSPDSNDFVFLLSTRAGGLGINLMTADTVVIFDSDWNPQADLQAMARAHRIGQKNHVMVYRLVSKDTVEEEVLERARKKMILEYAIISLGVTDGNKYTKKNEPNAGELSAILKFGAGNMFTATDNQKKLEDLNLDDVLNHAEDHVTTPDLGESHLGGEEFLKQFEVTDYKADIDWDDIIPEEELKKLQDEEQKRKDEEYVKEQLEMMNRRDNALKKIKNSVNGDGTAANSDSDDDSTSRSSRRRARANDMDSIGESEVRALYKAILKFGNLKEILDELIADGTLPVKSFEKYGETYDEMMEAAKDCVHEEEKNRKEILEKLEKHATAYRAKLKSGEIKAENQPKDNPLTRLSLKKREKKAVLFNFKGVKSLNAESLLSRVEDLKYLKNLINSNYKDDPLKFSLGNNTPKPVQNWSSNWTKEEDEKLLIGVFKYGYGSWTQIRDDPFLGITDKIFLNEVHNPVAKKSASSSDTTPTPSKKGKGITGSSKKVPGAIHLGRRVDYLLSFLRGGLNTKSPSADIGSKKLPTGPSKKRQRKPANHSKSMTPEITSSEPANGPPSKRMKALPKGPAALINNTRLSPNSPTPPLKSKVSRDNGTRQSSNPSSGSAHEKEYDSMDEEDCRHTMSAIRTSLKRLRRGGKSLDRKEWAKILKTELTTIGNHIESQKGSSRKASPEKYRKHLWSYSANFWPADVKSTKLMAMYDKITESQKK

Protein translocase subunit SecA (Escherichia coli (strain K12)), sequence (P10408 whole entry): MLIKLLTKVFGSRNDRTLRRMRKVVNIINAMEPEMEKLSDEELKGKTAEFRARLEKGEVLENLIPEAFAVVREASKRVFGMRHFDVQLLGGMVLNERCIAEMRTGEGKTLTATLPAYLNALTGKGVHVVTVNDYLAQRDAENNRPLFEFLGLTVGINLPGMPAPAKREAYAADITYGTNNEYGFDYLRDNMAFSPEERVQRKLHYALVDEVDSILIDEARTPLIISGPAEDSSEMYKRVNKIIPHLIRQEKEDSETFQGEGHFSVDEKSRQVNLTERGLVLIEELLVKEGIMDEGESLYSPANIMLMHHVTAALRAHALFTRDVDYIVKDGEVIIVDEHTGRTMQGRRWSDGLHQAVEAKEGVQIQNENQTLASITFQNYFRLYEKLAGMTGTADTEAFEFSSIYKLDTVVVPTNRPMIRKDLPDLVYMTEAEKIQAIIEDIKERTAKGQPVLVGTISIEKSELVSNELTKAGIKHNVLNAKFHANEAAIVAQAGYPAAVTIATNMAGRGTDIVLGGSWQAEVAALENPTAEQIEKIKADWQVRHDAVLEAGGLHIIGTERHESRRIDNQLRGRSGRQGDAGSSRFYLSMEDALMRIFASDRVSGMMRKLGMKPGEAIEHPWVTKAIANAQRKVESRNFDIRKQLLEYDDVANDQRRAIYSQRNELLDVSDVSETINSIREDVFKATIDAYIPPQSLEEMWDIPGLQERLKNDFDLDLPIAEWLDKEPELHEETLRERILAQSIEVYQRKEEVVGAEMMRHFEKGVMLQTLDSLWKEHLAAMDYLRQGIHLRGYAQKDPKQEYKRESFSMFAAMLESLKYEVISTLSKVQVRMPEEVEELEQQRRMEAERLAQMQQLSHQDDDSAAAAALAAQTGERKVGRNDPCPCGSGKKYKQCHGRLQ
Sialic acid-binding Ig-like lectin 9 (Homo sapiens), sequence (Q9Y336 whole entry): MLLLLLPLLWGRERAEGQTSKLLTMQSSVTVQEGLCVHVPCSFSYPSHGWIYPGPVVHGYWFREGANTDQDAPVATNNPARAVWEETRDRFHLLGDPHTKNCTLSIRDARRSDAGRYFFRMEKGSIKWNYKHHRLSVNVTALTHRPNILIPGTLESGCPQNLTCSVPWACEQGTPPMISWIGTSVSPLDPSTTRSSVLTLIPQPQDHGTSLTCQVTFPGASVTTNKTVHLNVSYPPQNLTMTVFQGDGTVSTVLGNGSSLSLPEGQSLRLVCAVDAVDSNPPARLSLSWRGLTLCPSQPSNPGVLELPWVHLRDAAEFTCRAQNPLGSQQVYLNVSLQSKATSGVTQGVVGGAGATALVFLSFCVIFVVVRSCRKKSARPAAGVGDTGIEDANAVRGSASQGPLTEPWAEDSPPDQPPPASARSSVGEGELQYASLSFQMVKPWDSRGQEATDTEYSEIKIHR

Compound	Percent Effect [1]	Percent Effect [2]	Percent Effect [3]	Percent Effect [4]	Percent Effect (Trypanosoma cruzi)	Percent Effect [5]	Percent Effect [6]	Percent Effect (Homo sapiens)	Percent Effect [7]	Percent Effect [8]	Percent Effect [9]
COCCN1C[C@@H]2CN(Cc3cccc(F)c3)CCC[C@]2(C(=O)O)C1	-4.38%	0%	0.729%	-3.33%	-4.24%	1.94%	8.53%	3.04%	-2.12%	-1.28%	-7.5%
CSCC(=O)N1CCCC(n2ccnc2C(C)C)C1 (stereo unspecified)	-0.321%	15.8%	-1.19%	-13.5%	-6.63%	5.4%	6.01%	-1.49%	8.37%	18.5%	-9.2%
Cc1cc(C)c2c(OCC(=O)NC(C)C)nn(C)c2n1	-3.72%	10.8%	-1.72%	25.4%	7.72%	11.4%	6.9%	10.7%	0.529%	12.2%	-13%
Cc1cc(NS(=O)(=O)c2ccccc2F)ccc1-n1cccc1C(=O)O	-2.35%	2.63%	6.59%	4.36%	-1.27%	-7.1%	24.1%	-10.4%	-4.25%	0%	-2.97%
CN(C)C(C(=O)N1CCCC1)c1ccccc1F (stereo unspecified)	-2.84%	1.39%	3.5%	-3.25%	-5.54%	5.3%	4.74%	-1.68%	3.16%	2.56%	-0.0422%
CC(=O)Nc1nc(CN2CCCC2Cn2cncn2)cs1 (stereo unspecified)	-7.57%	13%	-6.56%	16.5%	10.3%	2.85%	9.29%	18.8%	9.71%	26.8%	-12.8%
c1cnn(CC2CCCN2c2ncnc3ccsc23)c1 (stereo unspecified)	-0.167%	13.5%	3.45%	-4.74%	-8.08%	6.84%	8.8%	53.8%	7.92%	18.3%	-4.66%
O=C(c1ccncc1)N1C[C@@H]2CC[C@H](C1)N(C(=O)N1CCOCC1)C2	-0.807%	2.67%	-4.2%	3.79%	-4.38%	4.69%	15.5%	10.6%	6.01%	13.6%	-5.41%
OCCn1cc(CN2CCN(CCOc3ccccc3)CC2)cn1	-4.31%	8.11%	-1.96%	0.413%	-4.36%	1.29%	11.3%	3.13%	2.97%	3.66%	-2.48%
CC(C)C(=O)NCCCn1ncc2c(Cl)cccc21	-4.7%	10.4%	1.13%	17.2%	5.61%	-8.28%	4.33%	-1.52%	5.38%	11.1%	-3.62%
Cc1ccsc1CN(Cc1ccccn1)CC(C)C	-2.24%	1.39%	-11.5%	11.7%	4.76%	8.39%	8.95%	-27.8%	7.37%	7.69%	-1.62%
